Laboratory results taken from PubChem BioAssay AID488893 (Broad Institute, 2010).
Potency and affinity values are given separately. Values without a mark were called inactive.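 How the source made its calls: active means falling signal whose fitted half-maximal dose is at most ten times the top valid tested dose; inconclusive means flat curve with 30 to 70% inhibition, or poor fit; inactive means the rest, including changes in the wrong direction.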

Experiment: Candida albicans growth inhibition, compound alone, dose response, counter-screen for antifungal drug resistance project, CaCi-2 strain, Alamar Blue, dry powder, set 2 (AID 488893)
Conditions: C. albicans CaCi-2 (fluconazole-resistant clinical isolate) growth, Alamar Blue fluorescence, 48 h; series mostly up to 26 µM; activity change, negative = inhibition: at the top concentration

| Compound | activity change, negative = inhibition |
| --- | --- |
| N#Cc1ccc(N2CCN(C(=O)c3ccc(Cl)cc3)CC2)nc1 | 16.7% |
| COc1cccc2c(N3CCN(C(=O)c4ccc(Cl)cc4)CC3)cc(C)nc12 | 5.94% |
| O=C(C1CCCCC1)N1CCN(c2ccnc3cc(Cl)ccc23)CC1 | -8.06% |
| O=C(O)Cn1nc(-c2ccccc2)c2ccccc21 | 8.12% |
| O=C(c1ccc(Cl)cc1)N1CCN(c2ccncc2)CC1 | 29.5% |
| CCCC(=O)N1CCN(c2ccnc3cc(Cl)ccc23)CC1 | -11.4% |
| O=C(c1ccc(Cl)cc1)N1CCN(c2ccccn2)CC1 | -10.9% |
| O=C(c1ccccc1Cl)N1CCN(c2ccnc3cc(Cl)ccc23)CC1 | 12.5% |
| O=C(c1ccc(Cl)cc1)N1CCCN(c2ccnc3cc(Cl)ccc23)CC1 | 2.42% |
| O=C(c1ccc(Cl)cc1)N1CCN(c2cccnc2)CC1 | -12.4% |
| O=C(c1ccc(Cl)cn1)N1CCN(c2ccnc3cc(Cl)ccc23)CC1 | -4.37% |
| Cc1cc(N2CCN(C(=O)c3ccc(Cl)cc3)CC2)c2ccccc2n1 | 0.168% |
